Peg3 promoter – Peg3 promoter-driven luciferase inhibitors, primary screen, cell-based, HeLa, luciferase luminescence; 1.7% of 360,000 active; HeLa PEG-Prom luciferase reporter, overnight; AID 588405, 2011; inhibition, % at 20 µM;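 active means inhibition of at least 50% at 20 µM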
TRPM1 prom inh – inhibitors of MITF-dependent TRPM1 promoter reporter, primary screen, cell-based, SK-MEL-5, single point, luciferase; 0.83% of 330,000 active; SK-MEL-5 TRPM1 promoter luciferase, 24 h; inhibition, % at 12.5 µM;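 active means mean inhibition across replicates of 60% or more, whatever share of single replicates reaches that level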
Shn3 inh set2 – reduction of Shn3 3'UTR firefly luciferase signal, primary screen, Schnurri-3 inhibitor project, cell-based, Clone20 osteoblasts, set 2 | inhibition, % at 12.5 µM | 0.52% of 360,000 active | Clone20 osteoblast Shn3 3'UTR firefly luciferase, 24 h | AID 588674, 2011;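 active means mean inhibition of at least 75% with every replicate also reaching 75%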;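 further: 0% = median of neutral control wells and 100% = pilot-screen positive control compound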
EBV LMP1 NFkB – EBV LMP1-driven NF-kappaB luciferase reporter inhibitors, primary screen, cell-based, luminescence, single point; AID 504558, 2011; 0.69% of 350,000 active; inhibition, % at 12.5 µM; LMP1-induced NF-kappaB luciferase reporter cells; in the data active means inhibition above about 41%;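 further: 0% = neutral control wells and 100% = reference inhibitor control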
TROY signal inh – inhibitors of TROY-driven NF-kB signaling, primary screen, Q293 LMP1-TROYcd cells, NF-kB luciferase, uHTS | Q293 LMP1-TROYcd NF-kB luciferase reporter, 4 h | inhibition, % at 10 µM | 0.98% of 360,000 active | AID 1347056, 2019;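 active means compounds whose plate-normalised and pattern-corrected inhibition of the luciferase reporter signal at the single screening dose is 50% or more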
TWEAK-Fn14 inh – inhibitors of TWEAK-Fn14 signaling, primary screen, luciferase reporter cells, uHTS | TWEAK-stimulated Fn14 reporter cells, luciferase luminescence, 8 h | inhibition, % at 10 µM | 2% of 360,000 active | AID 1159606, 2016; in the data active means inhibition above about 50%
Numbers without * were called inactive. An excerpt weighted towards active compounds, which were near 4.1% of everything screened.

CCCn1c(C(C)NC(=O)c2ccccc2)nc2ccccc21 (stereo not drawn) was read as Peg3 promoter 8, TRPM1 prom inh 14, Shn3 inh set2 0, EBV LMP1 NFkB 1, TROY signal inh 3 and TWEAK-Fn14 inh 17.
O=C(Nc1nc2ccccc2s1)c1cnccn1 was read as Peg3 promoter -99, TRPM1 prom inh 5, Shn3 inh set2 -9, EBV LMP1 NFkB 25, TROY signal inh 12 and TWEAK-Fn14 inh 56*.
`CCc1ccccc1NC(=S)N1CCN(c2cccc(OC)c2)CC1` gave Peg3 promoter 0, TRPM1 prom inh 9, Shn3 inh set2 24, EBV LMP1 NFkB 18, TROY signal inh -9 and TWEAK-Fn14 inh 2.
`CCOC(=O)c1cc(NC(=O)NC2CCCCC2)c(C)nc1C` gave Peg3 promoter 20, TRPM1 prom inh 7, Shn3 inh set2 -2, EBV LMP1 NFkB -8, TROY signal inh 4 and TWEAK-Fn14 inh 109*.
`O=C(N/N=C/c1ccccc1Br)c1cccc(S(=O)(=O)N2CCOCC2)c1` gave Peg3 promoter -2, TRPM1 prom inh 3, Shn3 inh set2 9, EBV LMP1 NFkB -1, TROY signal inh -38 and TWEAK-Fn14 inh -10.
For COc1ccc(S(=O)(=O)N2CCOCC2)cc1NC(=O)COC(=O)C1COc2ccccc2O1 (stereo not drawn) the results were Peg3 promoter -193, TRPM1 prom inh 9, Shn3 inh set2 -90, EBV LMP1 NFkB 2, TROY signal inh 69* and TWEAK-Fn14 inh 43.
For OCc1nc2ccccc2n1Cc1ccc(Cl)cc1 the results were Peg3 promoter 9, TRPM1 prom inh 5, Shn3 inh set2 14, EBV LMP1 NFkB -6, TROY signal inh -17 and TWEAK-Fn14 inh 5.
Screening Cc1cc(O)c2c(c1)C(=O)[C@@]13Oc4c5c(c(O)c6c(O)cc(C)cc46)C(=O)C[C@H](O)[C@H]5[C@@H]1[C@@H](O)CC(=O)C3=C2O returned Peg3 promoter -43, Shn3 inh set2 2, EBV LMP1 NFkB -31, TROY signal inh -8 and TWEAK-Fn14 inh -32.
COc1ccc(-n2c(C)cc(/C=C3/SC(=S)N(C)C3=O)c2C)cc1 was read as Peg3 promoter -254, TRPM1 prom inh -54, Shn3 inh set2 11, EBV LMP1 NFkB -3, TROY signal inh 52* and TWEAK-Fn14 inh 70*.
For CN(Cc1ccccc1)C(=O)COC(=O)c1cc(=O)c2ccccc2o1 the results were Peg3 promoter -2, TRPM1 prom inh 5, Shn3 inh set2 7, EBV LMP1 NFkB -6, TROY signal inh -7 and TWEAK-Fn14 inh -13.
For CC(=O)c1c(C(C)=O)c(C)n(-c2cccc([N+](=O)[O-])c2)c1C the results were Peg3 promoter 12, TRPM1 prom inh -10, Shn3 inh set2 5, EBV LMP1 NFkB -1, TROY signal inh -18 and TWEAK-Fn14 inh 3.
`CC(C)(C)c1ccc(CC(=O)N2CCC2(C)C(=O)Nc2cccc3ccccc23)cc1` (stereo not drawn) gave Peg3 promoter 16, Shn3 inh set2 -18, TROY signal inh 8 and TWEAK-Fn14 inh 10.
For COC(=O)c1cccc(COC(=O)c2ccccc2NC(=O)c2ccco2)c1 the results were Peg3 promoter -19, TRPM1 prom inh -5, Shn3 inh set2 1, EBV LMP1 NFkB 51*, TROY signal inh -32 and TWEAK-Fn14 inh 3.
For C/C(Nc1ccc(Cl)cc1)=C1/CCOC1=O the results were Peg3 promoter 3, TRPM1 prom inh 8, Shn3 inh set2 -16, EBV LMP1 NFkB -4, TROY signal inh -5 and TWEAK-Fn14 inh -16.
Screening Nc1ccc(Cn2ccc3c4c(N)nc(N)nc4ccc32)cc1 returned Peg3 promoter 102*, TRPM1 prom inh 85*, Shn3 inh set2 75, EBV LMP1 NFkB 22, TROY signal inh 4 and TWEAK-Fn14 inh -57.
For O=C(N=Nc1c(O)[nH]c2ccc(Cl)cc12)c1cc(-c2cccs2)nc2ccccc12 the results were Peg3 promoter 70*, TRPM1 prom inh 19, Shn3 inh set2 10, EBV LMP1 NFkB 1, TROY signal inh 7 and TWEAK-Fn14 inh -50.
For CNc1c(NS(=O)(=O)c2ccc(OC)c(Cl)c2)c(=O)oc2ccccc12 the results were Peg3 promoter 26, TRPM1 prom inh -8, Shn3 inh set2 1, EBV LMP1 NFkB -4, TROY signal inh 3 and TWEAK-Fn14 inh 1.
Screening CC(=O)c1ccc(NC(=S)Nc2cccc3ccccc23)cc1 returned Peg3 promoter -35, TRPM1 prom inh 6, Shn3 inh set2 -26, EBV LMP1 NFkB 0, TROY signal inh 72* and TWEAK-Fn14 inh 33.
`COc1cccc(C(=O)Nc2cccc(-c3nc4ncccc4o3)c2C)c1` gave Peg3 promoter -76, TRPM1 prom inh 2, Shn3 inh set2 -3, EBV LMP1 NFkB 2, TROY signal inh 27 and TWEAK-Fn14 inh 9.
CCn1c(SCC(=O)NC2CCCCC2)nnc1-c1cccnc1 was read as Peg3 promoter 1, TRPM1 prom inh 3, Shn3 inh set2 -14, EBV LMP1 NFkB -2, TROY signal inh -28 and TWEAK-Fn14 inh 0.
For O=C(Cn1c(CO)nc2ccccc21)Nc1ccc2c(c1)OCCCO2 the results were Peg3 promoter 4, TRPM1 prom inh -1, Shn3 inh set2 -2, EBV LMP1 NFkB 2, TROY signal inh 11 and TWEAK-Fn14 inh 1.
For C=CC[C@@H](CC(=O)N(CCO)Cc1ccccc1)C(=O)N[C@H](COC(=O)[C@@H](CC=C)Cc1ccc(F)cc1)Cc1ccccc1 the results were Peg3 promoter 45, TRPM1 prom inh -3, Shn3 inh set2 13, EBV LMP1 NFkB -4, TROY signal inh 31 and TWEAK-Fn14 inh 19.
For CCCC[C@@H]1CC2=C(C(=O)OC(C)(C)O2)[C@H](c2ccc(C(C)C)cc2)O1 the results were TROY signal inh -3 and TWEAK-Fn14 inh 10.
Screening COc1ccc(N2C(=O)CC(Sc3nnc(-c4ccccc4)o3)C2=O)cc1 (stereo not drawn) returned Peg3 promoter 85*, TRPM1 prom inh 16, Shn3 inh set2 61, EBV LMP1 NFkB inconclusive, TROY signal inh -10 and TWEAK-Fn14 inh -7.
`O=C(CSc1nnc(-c2c[nH]c3ccccc23)o1)N1CCCCC1` gave Peg3 promoter -190, TRPM1 prom inh -28, Shn3 inh set2 -28, EBV LMP1 NFkB -11, TROY signal inh -49 and TWEAK-Fn14 inh -14.

Source: PubChem BioAssay (several laboratories)
